Screens deposited in PubChem BioAssay by National Center for Advancing Translational Sciences (NCATS).
The full list was thinned out, with hits kept by preference.
ClpP mod = qHTS Assay for Activators of ClpP. ATP-dependent Clp protease proteolytic subunit (Bacillus subtilis (strain 168)), P80244. purified B. subtilis ClpP, FRET peptide cleavage, 20 min. Potency, µM (highest dose often 57.5 µM). hit rate 1.9% among 340,000. AID 651965, 2013; active means well fitted falling curve with a large enough effect; inconclusive means small, poorly fitted or top-dose-only effect; inactive means no such curve, though single readings can be large or run the other way; further: the source files actives as falling curves though it sought activators and does not explain the sign; nearly all actives have a fitted effect of over 65% in size
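Purified B. subtilis ClpP, 10 microg/mL final in Tris/HCl pH8 with KCl, BSA, glycerol and Tween-20, cleaved an Abz/nitrotyrosine-quenched decapeptide. Fluorescence (ex 320, em 430) was read at 0 and 20 min at room temperature. Delta was normalized to 5.8 microM ADEP and DMSO/no-enzyme controls.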
GRP78 ERSR act = ER stress response induction in glioma | U87-MG GRP78 promoter luciferase reporter, 16 h | Potency, µM, most hits filed as activators | hit rate 0.02% among 420,000 | AID 602332; further: series mostly up to about 76 µM; nearly all actives have a fitted effect of over 35% in size
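ERSR induction read as luciferase luminescence (Bright-Glo, 10 min at room temperature) in stably transfected human U87-MG glioma cells exposed to compounds for 16 h, using GRP78 as sensor.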
N370S GC = inhibits or activates N370S mutant glucocerebrosidase | N370S GC spleen homogenate, 4MU-glucoside fluorescence | Potency, µM (highest dose often 59.4 µM), most hits filed as inhibitors | hit rate 0.092% among 330,000 | AID 2101
Apoferritin bind = binds horse apoferritin like a general anesthetic; P02791; apoferritin/1-aminoanthracene competitive binding, fluorescence; Potency, µM (top dose mostly 77.5 µM), hits mostly inhibitors; hit rate 0.074% among 350,000; further: nearly all actives have a fitted effect of over 20% in size
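In PBS, apoferritin at 10 uM is loaded with 1-AMA from a 50% saturated solution. After 10 min of compound exposure at ambient temperature, reduced 535 nm fluorescence indicates probe displacement.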
CBFb-RUNX1 inh = inhibitors of human CBF-beta and RUNX1 interaction; Q01196+Q13951; 230,000 tested, under 10 active; AID 1477; Potency, µM (series often up to 59.8 µM), usual class: inhibitors; AlphaScreen CBFb-His/RUNX1-biotin binding, biochemical
Target sequence (Q01196 whole entry, looked up): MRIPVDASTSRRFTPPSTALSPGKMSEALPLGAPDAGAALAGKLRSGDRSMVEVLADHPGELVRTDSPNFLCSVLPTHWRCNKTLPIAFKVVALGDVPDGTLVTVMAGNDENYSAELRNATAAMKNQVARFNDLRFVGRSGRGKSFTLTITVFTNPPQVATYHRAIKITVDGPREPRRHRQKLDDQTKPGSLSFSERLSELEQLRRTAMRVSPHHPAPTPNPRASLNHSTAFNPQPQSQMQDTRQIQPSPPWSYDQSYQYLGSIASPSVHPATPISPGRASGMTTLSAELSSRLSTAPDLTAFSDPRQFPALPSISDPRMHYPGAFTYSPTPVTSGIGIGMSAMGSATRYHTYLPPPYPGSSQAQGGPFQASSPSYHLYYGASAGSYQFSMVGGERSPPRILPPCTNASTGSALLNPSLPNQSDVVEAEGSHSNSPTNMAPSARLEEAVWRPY
Target sequence (Q13951 whole entry, looked up): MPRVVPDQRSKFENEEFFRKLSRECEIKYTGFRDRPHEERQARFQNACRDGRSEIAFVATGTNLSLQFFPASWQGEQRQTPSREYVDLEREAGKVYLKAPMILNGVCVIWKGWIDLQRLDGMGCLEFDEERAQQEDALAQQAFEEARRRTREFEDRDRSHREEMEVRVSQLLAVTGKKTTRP
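His-tagged CBF-beta and biotinylated RUNX1 (30 nM each) were premixed 20 min at room temperature, exposed to compound for 15 min, then given nickel-chelate and streptavidin AlphaScreen beads (50 ng each). After 90 min, AlphaScreen signal was read.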
Integrin act MD = activators of alpha7 integrin expression for muscular dystrophy; alpha7betagal myoblasts, beta-gal FDG fluorescence, 48 h; hit rate 0.064% among 350,000; Potency, µM (doses to about 38.3 µM), actives largely listed as activators; further: nearly all actives have a fitted effect of over 60% in size
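Alpha7betagal+/- myoblasts (passage 13) were plated 16-24 hr, then exposed to compounds (1:260 dilution of DMSO stock) for 48 hours at 37C. After MPER lysis, β-galactosidase reporter activity was read as FDG fluorescence (ex 480/em 540) after 30 minutes.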
ClpP validation = validation of B. subtilis ClpP protease hits (inhibitors). Potency, µM (highest dose often 57.5 µM), hits mostly inhibitors. purified B. subtilis ClpP, FRET-FV substrate cleavage, 20 min. hit rate 40% among 470. shares compounds with ClpP mod; further: nearly all actives have a fitted effect of over 70% in size
A number is an active result; – = inactive; ? = inconclusive; · = no result shown; [ ] = dose if it differs, or a comment. Unless noted, the call rests on the fitted dose curve; in most records, active means well fitted curve in the direction sought with a large enough effect; inconclusive means small, poorly fitted or top-dose-only effect, or another doubt; inactive means no such curve, though single readings can be large; an effect the other way counts as inactive or inconclusive.

SMILES	ClpP mod	GRP78 ERSR act	N370S GC	Apoferritin bind	CBFb-RUNX1 inh	Integrin act MD	ClpP validation
COc1ccc2cc(C(=O)NCc3ccco3)c(=O)oc2c1	10µM	–	–	–	–	–	22µM
COc1ccccc1C(=O)Nc1cc(-c2cccc(Br)c2)nn1-c1ccccc1	4µM	–	·	–	·	·	19µM
CN1C(=O)N(C)C(NC(=O)Nc2ccccc2)C1NC(=O)Nc1ccccc1 (stereo not drawn)	–	–	–	–	–	–	·
CO[C@H]1[C@@H](O)[C@H](N)[C@@H](O[C@H]2O[C@@H]([C@H](C)N)CC[C@H]2N)[C@H](O)[C@@H]1N(C)C(=O)CN	·	–	·	·	·	·	·
Cn1cc(CN2CCOc3ccc(C(O)C4CCCCC4)cc3C2)cn1 (stereo not drawn)	·	–	·	·	·	·	·
Cc1ccc2nc(-c3ccc(NC(=O)COc4ccccc4)cc3)sc2c1	–	–	·	–	·	·	·
O=C(C[n+]1csc2ccccc21)c1cccc([N+](=O)[O-])c1	–	–	·	·	·	·	·
Clc1cccc(N2CCN(c3c4c(nc5nncn35)CCC4)CC2)c1	–	·	·	–	·	·	·
COc1ccc2cc(C(=O)NC3CCCCC3)c(=O)oc2c1	2.2µM	?	–	–	–	–	22µM
CCOc1ccccc1-c1nc2c([nH]1)c(=O)n(C)c(=O)n2C	3.5µM	–	–	–	–	–	22µM
CCCC1CCC(c2ccc(C(N)=O)cc2)CC1 (stereo not drawn)	–	–	–	–	–	–	–
COc1ccc(S(=O)(=O)N2CCN(S(=O)(=O)c3ccc4c(c3)OCCO4)CC2)cc1C	4µM	–	–	–	–	–	–
COc1ccccc1C(=O)NC(C)c1ccccc1 (stereo not drawn)	–	–	–	?	–	–	·
COc1ccc(CCNC(=O)CCc2c(C)nc3c4cccnc4nn3c2C)cc1OC	?	–	·	–	·	·	·
CC(=O)Nc1cccc(NC(=O)Nc2ccc(C)c(Cl)c2)c1	1.8µM	–	–	–	–	?	–
COc1ccc2c(c1)c1ncn(CCc3ccccc3)c(=O)c1n2C	4.5µM	–	?	–	–	–	12µM
Cn1c(=O)n(C)c2cc(NS(=O)(=O)c3ccc(C(C)(C)C)cc3)c(NCc3ccccc3)cc21	3.5µM	–	·	–	·	·	22µM
CC(C)N1CCOC1c1ccccc1 (stereo not drawn)	7.9µM	–	·	·	·	–	–
CCOC(=O)C[C@H]1c2cc(F)ccc2S(=O)(=O)N1Cc1cc(OC)c(OC)c(OC)c1	–	–	·	·	·	·	·
Cc1nc2c(C(=O)NCCc3ccc(Cl)cc3)cnn2c(C)c1Cc1c(F)cccc1Cl	–	–	·	–	·	·	·
COc1ccccc1N1CCN(c2nc(CNC(=O)c3ccccc3F)nc3ccccc23)CC1	·	–	·	·	·	·	·
O=C1CCCc2c1[nH]c1ccccc21	–	–	–	–	–	–	·
NC(=O)c1ccccc1NC(=O)c1ccc(-c2ccc(Br)cc2)o1	–	–	·	–	·	·	17µM
CN(C)c1ccc(/C=c2\[nH]c(=O)/c(=C\c3ccc(N(C)C)cc3)[nH]c2=O)cc1	–	–	·	·	·	·	·
CCOc1ccc(C2C=C(c3ccc(C)cc3)Nc3nnnn32)cc1 (stereo not drawn)	10µM	–	–	–	–	–	–
SMILES	ClpP mod	GRP78 ERSR act	N370S GC	Apoferritin bind	CBFb-RUNX1 inh	Integrin act MD	ClpP validation
COc1ccc(C(NC(=O)C(C)C)c2c(O)ccc3ccccc23)cc1 (stereo not drawn)	–	–	?	–	–	–	·
COC(=O)c1c(OCc2ccccn2)cc(=O)n2c1CCN(Cc1ccc3c(c1)CCCN3C)CC2	·	–	·	·	·	·	·
Cc1c(C)c2ccc(OCC(=O)Nc3ccc(N4CCC(C)CC4)cc3)cc2oc1=O	–	–	–	–	·	–	–
Cc1ccc(C(=O)Nc2cccc(-c3nc(CNC(=O)c4ccc(F)cc4Cl)c(C)o3)c2)s1	·	–	·	·	·	·	·
CC(=O)Nc1nonc1-c1nc2ccccc2n1C	–	–	–	–	·	–	·
c1ccc2c(c1)NC1(CCCCC1)n1c-2nc2ccccc21	2.5µM	–	–	–	–	–[7.66 µM]	14µM
COc1c(C)cc(C(=O)C2CCCN(S(=O)(=O)N(C)C)C2)cc1C (stereo not drawn)	2.8µM	–	–	?	·	–	–
O=C(Nc1cccc(-c2cn3ccccc3n2)c1)c1cc2ccccc2oc1=O	–	–	–	–	–	–	–
Cc1ccccc1Nc1c(-c2c[nH]c3ccccc23)nc2ccc(Cl)cn12	5µM	–	·	–	·	·	–
O=c1oc2ccc3ccccc3c2cc1-c1nc2ccccc2o1	2.5µM	–	·	·	·	–	–
CN(C)C1CCC(CC2CCc3ccccc32)CC1 (stereo not drawn)	?	–	·	·	·	·	·
O=C1CC2(CCN(C(=O)c3ccc([N+](=O)[O-])cc3)CC2)Oc2ccccc21	·	–	–	·	·	–	·
CN(C)c1ccc(/C=C2\CCc3ccccc32)cc1	–	–	·	·	·	·	·
COc1ccccc1NC(=O)c1sc2nc(N3CCOCC3)c3c(c2c1N)CCCC3	8.9µM	–	–	–	·	–	?
CC(C)CCNC(=O)COc1ccc2c(c1)C(=O)CC(C)(C)O2	28µM	–	–	–	–	–	15µM
CO/N=C(/C(=O)N[C@@H]1C(=O)N2C(C(=O)OC(C)OC(C)=O)=C(COC(N)=O)CS[C@H]12)c1ccco1 (stereo partly drawn)	·	–	·	·	·	·	·
COc1ccc(OC)c2c(C)ccnc12	–	–	·	·	·	·	·
CCOc1ccccc1CNC(=O)c1oc2ccc3c(c2c1C)C(=O)CC(C)(C)O3	–	·	·	–	·	·	·
COc1cccc(N2CCN(c3ncnc4c3c(-c3ccccc3)cn4-c3cccc(C(F)(F)F)c3)CC2)c1	4µM	–	·	–	·	·	22µM
CCN(CC)c1cc(C)c(/C=C/c2ccnc3ccccc23)cc1C	–	–	·	·	·	·	·
O=S(=O)(Nc1cccc(-c2cn3cccnc3n2)c1)c1ccc(F)cc1	4µM	–	–	–	–	–	24µM
Nc1nc(N2CCN(C(=O)c3ccco3)CC2)nc2ccccc12	4.5µM	–	–	–	–	–	27µM
CN(C)c1ccc(C(=O)Oc2cc(O/N=[N+](\[O-])N(C)C)c([N+](=O)[O-])cc2[N+](=O)[O-])cc1	·	–	·	·	·	·	·
